Most compounds without a hit are left out; they make up all but 21% or so of the library.
Sm TGR block: blocks Schistosoma mansoni thioredoxin glutathione reductase; 360,000 tested, 3% active; Q962Y6; Potency, µM (highest dose often 114 µM), inactives show at the highest dose activity change, negative = inhibition, usual class: inhibitors; purified TGR, DTNB reduction, TNB absorbance 405 nm; note: potency is the fitted concentration of half-maximal effect; % is set by controls: 0 for no effect and ±100 for the full control effect; nearly all actives have a fitted effect of over 60% in size
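First, TGR (20 nM dispensed) and NADPH were mixed with compound. Second, a 15 min room-temperature incubation followed. Third, further NADPH and then DTNB were added to start the reaction. Finally, TNB absorbance was monitored kinetically.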
Pf growth 48h: inhibits P. falciparum growth in the first generation, 48 h; P. falciparum luciferase growth in erythrocytes, 48 h; Potency, µM (doses to about 28.7 µM), for inactives: at the top dose activity change, negative = inhibition, hits mostly inhibitors; 310,000 tested, 5.9% active; note: potency is the fitted concentration of half-maximal effect; % is set by controls: 0 for no effect and ±100 for the full control effect
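Erythrocytes infected with P. falciparum carrying an integrated firefly luciferase reporter (2% hematocrit, 0.1% parasitemia final) were exposed to compounds in RPMI 1640 with 0.5% Albumax at 37 C, 5% CO2. Growth inhibition was scored as reduced luminescence.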
Shiga toxin inh: blocks Shiga toxin action in Vero cells | AID 2315 | Vero cells, Shiga toxin protein synthesis inhibition reporter | inhibition, % at 38.7 µM | 290,000 tested, 9.2% active; in the data active = inhibition mostly above about 28%, no sharp cut-off; inactive = mostly below about 43%; note: 0% is about no effect
Pf growth 96h: inhibits malaria parasite growth, 96 h; P. falciparum luciferase reporter growth, 96 h; Potency, µM (top dose mostly 28.7 µM), without a hit: at the top dose activity change, negative = inhibition, most hits filed as inhibitors; 320,000 tested, 6.9% active; AID 504834; note: potency is the fitted concentration of half-maximal effect; % is set by controls: 0 for no effect and ±100 for the full control effect
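96 h incubation, 37 C, 5% CO2, of luciferase-reporter P. falciparum-infected RBCs (2% hematocrit, 0.05% parasitemia final) with test compounds; endpoint luminescence.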
Cycloheximide cs: counter-screen hit for Shiga toxin inhibitors, cycloheximide; cell reporter, cycloheximide protein synthesis inhibition counterscreen; max response, %; 300,000 tested, 12% active; in the data active = max response mostly above about 13%, no sharp cut-off; inactive = mostly below about 14%; note: read at 38.3 µM for the half of the compounds with a filed dose; 0% is about no effect
NS1 inh: influenza NS1 inhibition; Potency, µM (highest dose often 46.1 µM), inactives show at the highest dose activity, positive = more growth; 270,000 tested, 0.4% active; AID 2326; calls by dose curve; note: potency is the fitted concentration of half-maximal effect; actives are rising curves; nearly all actives have a fitted effect of over 50% in size
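Compounds were scored for reversing the slow growth caused by influenza A NS1 in S. cerevisiae, measured by optical density at 600 nm. Assay medium contained 2% galactose at pH 6.0; NS1-free yeast of the same strain were the positive control.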
The depositor's hits bear a star; ? = inconclusive; . = no result shown; [ ] = remark or other dose. Unless noted, calls come from the whole dose curve; as a rule, active = well fitted curve in the direction sought with a large enough effect; inconclusive = small, poorly fitted or top-dose-only effect, or another doubt; inactive = no such curve, though single readings can be large; an effect the other way counts as inactive or inconclusive.

SMILES | Sm TGR block | Pf growth 48h | Shiga toxin inh | Pf growth 96h | Cycloheximide cs | NS1 inh
COc1ccc(-c2cc(C)no2)cc1S(=O)(=O)N1CCN(c2ccc(C(C)=O)cc2)CC1 | 8% | . | . | . | . | .
COc1cccc(NC(=O)N2CCN(c3nnnn3-c3ccccc3)CC2)c1 | -3% | 1% | 9 | 35% | -2 | .
COc1ccccc1OCC(=O)N/N=C1\CCc2ccccc21 | -4% | 69% | 92* | . | 38* | -9%
O=C(O)/C=C/C(=O)Nc1ccc(Oc2ccccc2)cc1 | -26% | -9% | 29 | 23% | 8 | -3%
CCOc1ccc(CNC(=O)C(C)n2nc(C)c3c(C)n(-c4ccccc4)nc3c2=O)cc1 (configuration not stated) | -27% | ? | -3 | -6% | 1 | 16%
N/C(=N\OC(=O)Cc1ccc(-c2ccccc2)cc1)c1ccccn1 | 0% | 108% | 72* | -13% | 36* | 4%
COc1cccc(-c2ncc3ccccc3c2COC(=O)c2cccc(Br)c2)c1 | -2% | ? | . | 4.7µM* | . | .
Cc1cccc(Cn2cc(S(=O)(=O)c3cccc(Cl)c3)c(=O)c3cc(F)c(N4CCOCC4)cc32)c1 | 4% | . | . | . | . | .
Cc1ccc(-c2nnc(SCC(=O)N3CCCC3)o2)cc1 | 1% | 29% | 56 | 3% | 17* | 6%
C[C@@H]1OC(O[C@H]2[C@H](Oc3cc(O)c4c(=O)c(O)c(-c5ccc(O)cc5)oc4c3)O[C@H](CO)[C@@H](O)[C@@H]2O)[C@H](O)[C@H](O)[C@H]1O (some centres not stated) | . | . | 2 | . | -5 | .
CCC(=O)N1CCc2cc(S(=O)(=O)NC(Cc3ccccc3)C(=O)Nc3ccccc3C)ccc21 (configuration not stated) | -4% | . | . | . | . | .
COc1ccc(C(=O)NC23CC4CC(CC(C4)C2)C3)cc1 | 0% | -2% | 16 | 14% | 4 | 0%
Cc1ccc(C(=O)OCC(=O)N(CC(C)C)c2c(N)n(Cc3ccccc3)c(=O)[nH]c2=O)cc1[N+](=O)[O-] | 3% | -3% | . | -16% | . | .
CCc1ccccc1-n1nnc(-c2ccccc2)n1 | -7% | 2% | 4 | 49% | 0 | 3%
Cc1ccc(C)c(/C=N/Nc2nc3ccccc3c(=O)n2O)c1 | 15% | 34% | 34* | 7% | 22* | 6%
COc1ccc(C(=O)NCCc2cnc[nH]2)cc1OC | -8% | 13% | -5 | 13% | -2 | 3%
c1ccc(CCn2nnnc2C(c2cccs2)N2CCN(Cc3ccc4c(c3)OCO4)CC2)cc1 (configuration not stated) | 33% | ? | -4 | -5% | 7 | -5%
O=C(NC1CCCCCC1)C1c2ccccc2C(=O)N1Cc1ccco1 (configuration not stated) | 50µM* | 0% | -5 | 1µM* | -1 | -5%
Cc1ccc(CNC(=O)c2ccc(N3CCC4(CC3)CC(c3ccccc3)=NO4)c(NC(=O)c3ccccc3)c2)cc1 | -3% | 4.7µM* | . | ? | . | .
Cc1ccc(S(=O)(=O)N2CC(O)C[C@H]2C(=O)OCC(=O)Nc2ccc(N3CCCCC3)cc2)cc1C (some centres not stated) | -13% | 62% | . | 26% | . | .
CCCCNC(=O)c1cc2c(=O)n3cccc(C)c3nc2n(CCN2CCOCC2)c1=N | 1% | 3.7µM* | 10 | ? | -4 | 0%
Cc1cc(C(=O)NC(C)CCc2ccccc2)ccc1[N+](=O)[O-] (configuration not stated) | 14% | 20% | . | -12% | 18* | -14%
Cc1ccc(C(=O)Nc2ccccc2-c2ccccc2)cc1[N+](=O)[O-] | 6% | 7% | -17 | 23% | -4 | 0%
O=c1c(O[C@H]2O[C@@H](CO)[C@H](O)[C@@H](O)[C@@H]2O)c(-c2ccc(O)cc2)oc2cc(O)cc(O)c12 | -3% | 29% | . | 30% | . | .
COc1ccc(CCNC(=O)C2CC(c3ccccc3[N+](=O)[O-])=NO2)cc1 (configuration not stated) | 4% | 104% | 52 | 81% | 49* | -10%
O=C(Nc1cnccn1)c1csc2ccccc12 | -15% | 79% | 111* | 1%[5.75 µM] | 27* | -59%
COc1ccc(C(=O)N/N=C(\C)CC(=O)Nc2ccccn2)cc1OC | -7% | 15% | 1 | -22% | -6 | 4%
CCc1cc2c(COC(=O)c3cccc(NS(C)(=O)=O)c3)cc(=O)oc2cc1O | 9% | ? | -7 | 5.2µM* | -3 | 9%
COc1cccc(-c2cc(C(=O)N3C(C)CCCC3C)no2)c1 (configuration not stated) | -4% | . | 72* | 8% | 100* | -105%
